Structures are written as SMILES. About 83,000 compounds went through this panel and 20% of them were active in at least one assay; those are over-represented in the sample as a whole.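 Each cell line was grown in a 96-well plate and treated with one concentration of compound for 48 hours. Values below 10 were considered active.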 Unmarked numbers belong to inactive results. The source made the active and inactive calls.

Test systems include HT29 colon; SNB-75 CNS; SNB-19 CNS; U251 CNS; PC-3 prostate; SK-MEL-5 melanoma; UACC-62 melanoma; SK-MEL-28 melanoma; SK-MEL-2 melanoma; EKVX NSCLC; SN12C renal; UO-31 renal; TK-10 renal; ACHN renal; CAKI-1 renal; A498 renal; CCRF-CEM leukemia; MOLT-4 leukemia; SR leukemia; LOX IMVI melanoma.
Common to all, as to test: NCI-60 one-dose screen, 48 h (100 = growth as untreated, 0 = no growth, -100 = all killed)
What all share (conditions): 10 µM unless noted

As to `ClC1C2CC(c3ccccc32)C1Cl` (centres undefined), the growth was 100% with HT29 colon; 102% in the assay with SNB-75 CNS; 104% with SNB-19 CNS; 106% in the assay on U251 CNS; 104% with PC-3 prostate; 113% with SK-MEL-5 melanoma. For the same compound, the growth with UACC-62 melanoma is 101%; in the assay on SK-MEL-28 melanoma, 108%; in the assay with SK-MEL-2 melanoma, 104%; with EKVX NSCLC, 123%; in the assay with SN12C renal, 102%; with UO-31 renal it was 108%. The growth in the assay on TK-10 renal is 108%; in the assay on ACHN renal it was 104%; in the assay with CAKI-1 renal, 118%; with A498 renal it was 92.4%; in the assay on CCRF-CEM leukemia, 96.8%; in the assay with MOLT-4 leukemia it was 101%. Moreover, the growth in the assay with SR leukemia is 106%.

Turning to `O=C(/C=C/c1cccnc1)NCCCCC1CCCN(C(=O)c2ccccc2)C1` (centres undefined), the growth is 32.8% with HT29 colon; 87.7% with SNB-75 CNS; 53.3% with SNB-19 CNS; 43.1% with U251 CNS; 47.5% in the assay with PC-3 prostate; 61.7% in the assay with SK-MEL-5 melanoma. The growth is 87.5% in the assay on UACC-62 melanoma; 73.1% in the assay with SK-MEL-28 melanoma; 15.3% in the assay with SK-MEL-2 melanoma; 106% with EKVX NSCLC; 38.3% in the assay on SN12C renal; 39.9% in the assay with UO-31 renal. In addition, the growth was 103% in the assay on TK-10 renal; 73.7% in the assay with ACHN renal; -15.7% (active) with CAKI-1 renal; 101% in the assay with A498 renal; 41.5% with CCRF-CEM leukemia; 43.8% in the assay on MOLT-4 leukemia. Also, the growth in the assay with SR leukemia was 33%.

Take `CC(C)[C@H]1CC[C@H]2[C@@H](CC[C@H]3[C@](C)(CN)CCC[C@]23C)C1`: the growth is -57.7% (active) in the assay on HT29 colon; 69% in the assay on SNB-75 CNS; 98.1% in the assay with SNB-19 CNS; 6.81% (active) in the assay with U251 CNS; 65.1% in the assay on PC-3 prostate; 99.5% with SK-MEL-5 melanoma. The growth with UACC-62 melanoma was 92.7%; in the assay with SK-MEL-28 melanoma it was 102%; with SK-MEL-2 melanoma, 80.3%; in the assay on EKVX NSCLC, 68.5%; with SN12C renal, 85.9%; in the assay with UO-31 renal, 70.1%. The growth with TK-10 renal is 89.6%; in the assay on ACHN renal, 84%; in the assay with CAKI-1 renal, 87.6%; in the assay on A498 renal, 81.3%; in the assay on CCRF-CEM leukemia, 48.3%; in the assay with MOLT-4 leukemia, 37.2%.

Take `O=C(Nc1nc2ccccc2s1)c1cc(-c2ccc(F)cc2)n2nc(-c3ccccc3)cc2n1`: the growth with HT29 colon is 74.5%; with SNB-75 CNS, 38.4%; with SNB-19 CNS, 71.3%; in the assay on U251 CNS, 18.2%; in the assay on PC-3 prostate, 56.9%; in the assay with SK-MEL-5 melanoma, 72.6%. The growth in the assay on UACC-62 melanoma is 70.6%; in the assay with LOX IMVI melanoma, 45.6%; in the assay with SK-MEL-28 melanoma, 85.4%; in the assay with EKVX NSCLC, 68.8%; in the assay on SN12C renal, 57.5%; with UO-31 renal it was 51.4%. The growth in the assay on TK-10 renal is 129%; with ACHN renal, 13.5%; in the assay on CAKI-1 renal, 53.2%; in the assay on A498 renal it was -9.36% (active); in the assay on CCRF-CEM leukemia, 21.6%; with MOLT-4 leukemia, 61.9%. Besides, in the assay with SR leukemia, the growth is 18.6%.

In the case of `O=C1/C(=C/c2ccc([N+](=O)[O-])o2)Oc2ccc(Cl)cc21`, the growth with HT29 colon was -15.3% (active); in the assay with SNB-75 CNS, 66.5%; with SNB-19 CNS, 91.9%; in the assay on U251 CNS it was 50.2%; in the assay on PC-3 prostate, -5.46% (active); with SK-MEL-5 melanoma, 18.4%. Also, the growth in the assay with UACC-62 melanoma was -89% (active); with LOX IMVI melanoma, -61.8% (active); in the assay with SK-MEL-28 melanoma, 11.2%; in the assay on SN12C renal, -41.6% (active); with UO-31 renal, -86.1% (active); with TK-10 renal, -59.8% (active). The growth in the assay with ACHN renal was -61% (active); in the assay on CAKI-1 renal, 3.65% (active); with A498 renal, 108%; in the assay with CCRF-CEM leukemia, -23.4% (active); in the assay on MOLT-4 leukemia it was -12.4% (active); with SR leukemia it was 5.52% (active).

For `S=C1SCN(Cc2ccccc2)CN1Cc1ccco1`, the growth in the assay on HT29 colon is 27.4%; with SNB-75 CNS, 92.1%; in the assay on SNB-19 CNS it was 101%; in the assay on U251 CNS, 97.3%; in the assay on PC-3 prostate, 90.3%; in the assay with SK-MEL-5 melanoma it was 87.3%. The growth in the assay on UACC-62 melanoma was 91.6%; in the assay on LOX IMVI melanoma it was 81.6%; in the assay on SK-MEL-28 melanoma, 105%; in the assay with SN12C renal, 93.5%; in the assay with UO-31 renal, 78.6%; with TK-10 renal, 28.7%. The growth in the assay with ACHN renal is 107%; in the assay on CAKI-1 renal, 96.7%; in the assay on A498 renal, 99%; in the assay with CCRF-CEM leukemia it was 10.8%; in the assay with MOLT-4 leukemia, 51.6%; in the assay on SR leukemia it was 22%.

`O=C(Nc1ccccc1Cl)c1cnc2ccc(C3CCNCC3)cn12`: the growth was 18% with HT29 colon; -6.82% (active) in the assay with SNB-75 CNS; 84.6% in the assay with SNB-19 CNS; 88.4% in the assay with U251 CNS; 72.1% in the assay on PC-3 prostate; 90.6% in the assay with SK-MEL-5 melanoma. The growth with UACC-62 melanoma was 93.6%; in the assay on SK-MEL-28 melanoma, 102%; in the assay on SK-MEL-2 melanoma, 92.4%; in the assay with EKVX NSCLC, 38.5%; in the assay with SN12C renal it was 58.8%; in the assay with UO-31 renal, -9.91% (active). In addition, the growth in the assay with TK-10 renal is -13.2% (active); in the assay with ACHN renal, 12.7%; in the assay with CAKI-1 renal, -40.1% (active); in the assay on A498 renal, 36.6%; with CCRF-CEM leukemia it was 112%; in the assay with MOLT-4 leukemia, 62.5%. Also, the growth in the assay on SR leukemia is 93%.

For the compound `COc1ccc2c(c1)/C(=C\c1c[nH]c3ccc(F)cc13)C(=O)N2`, the growth is 86.1% in the assay on HT29 colon; 86.7% in the assay with SNB-75 CNS; 93.9% in the assay with SNB-19 CNS; 83.4% in the assay with U251 CNS; 84% with PC-3 prostate; 97% in the assay with SK-MEL-5 melanoma. For the same compound, the growth in the assay with UACC-62 melanoma is 90.7%; with LOX IMVI melanoma, 74.3%; with SK-MEL-28 melanoma it was 105%; with EKVX NSCLC it was 64.8%; in the assay with SN12C renal, 82.2%; with UO-31 renal it was 57.8%. Further, the growth is 96.2% in the assay with TK-10 renal; 52.7% in the assay on ACHN renal; 56.7% in the assay on CAKI-1 renal; 68.9% in the assay with A498 renal; 78.9% with CCRF-CEM leukemia; 50.6% in the assay with MOLT-4 leukemia. Also, the growth with SR leukemia is 46.4%.

(Values after PubChem BioAssay (NCI).)
